From PubChem BioAssay (NCI) come the findings set out here.

Compounds without any hit were thinned out: in the full panel of roughly 83,000, 20% have a hit.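 Step 1: grow cells in 96-well plates. Step 2: add test compound at a single concentration. Step 3: incubate 48 h. Step 4: record percent growth.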 Values without a mark were called inactive. Calls of active or inactive are those of the source. How the source made its calls: active means growth percent below 10; inactive means the rest.

Some test systems named below: NCI-H23 lung; NCI-H226 lung; NCI-H322M lung; HOP-62 NSCLC; NCI-H460 lung; HOP-92 NSCLC; NCI-H522 lung; A549/ATCC NSCLC; 786-0 renal; COLO 205 colon.
Common to all, as to test: NCI-60 one-dose screen, 48 h (100 = growth as untreated, 0 = no growth, -100 = all killed)
Conditions in all cases: 10 µM unless noted

Take `CC1=CCc2ccccc21`: the growth was 97.6% in the assay on NCI-H23 lung; 95.3% with NCI-H226 lung; 91.3% in the assay on NCI-H322M lung; 101% with HOP-62 NSCLC; 99.8% with NCI-H460 lung; 82% with HOP-92 NSCLC. Also, the growth in the assay with NCI-H522 lung was 90.5%; in the assay with A549/ATCC NSCLC it was 97.1%; in the assay on 786-0 renal, 103%; in the assay with COLO 205 colon, 105%.

On to `O=C1/C(=C\c2cn(CC(O)CN3CCCCC3)c3ccccc23)c2ccccc2N1c1c(Cl)cccc1Cl` (stereo not given), for which the growth in the assay with NCI-H23 lung is -47.4% (active); in the assay with NCI-H226 lung, -73.9% (active); with NCI-H322M lung, -90.4% (active); with HOP-62 NSCLC, -91% (active); in the assay on NCI-H460 lung it was -82.7% (active); with HOP-92 NSCLC it was -87.4% (active). Moreover, the growth was -77.5% (active) with NCI-H522 lung, -90.4% (active) in the assay on A549/ATCC NSCLC, -72.6% (active) in the assay with 786-0 renal and -99.1% (active) with COLO 205 colon.

Consider `C=C(C)[C@@H]1CC[C@]2(C(N)=O)CC[C@]3(C)[C@H](CC[C@@H]4[C@@]5(C)C/C(=C/c6cccnc6)[C@H](O)C(C)(C)[C@@H]5CC[C@]43C)[C@@H]12`, for which the growth was 28.1% [100 µM] in the assay with NCI-H23 lung; 22.8% [100 µM] in the assay on NCI-H226 lung; 35.6% [100 µM] in the assay with NCI-H322M lung; 27.5% [100 µM] in the assay with HOP-62 NSCLC; 5.04% [100 µM] (active) in the assay on NCI-H460 lung; 23.4% [100 µM] with HOP-92 NSCLC. The growth in the assay on NCI-H522 lung is 8.63% [100 µM] (active); with A549/ATCC NSCLC, 23.1% [100 µM]; in the assay with 786-0 renal it was 22.7% [100 µM]; in the assay with COLO 205 colon, -36.6% [100 µM] (active).

Consider `Cc1cc(C)c(O)c(CNCCCCCCNCc2cc(C)cc(C)c2O)c1`, for which the growth was 56% with NCI-H23 lung; 81.6% in the assay with NCI-H226 lung; -12.6% (active) in the assay on NCI-H322M lung; 17.6% in the assay on HOP-62 NSCLC; -62.6% (active) in the assay with NCI-H460 lung; 12.1% in the assay with HOP-92 NSCLC. Further, the growth in the assay on NCI-H522 lung is -13% (active); in the assay on A549/ATCC NSCLC it was 32%; with 786-0 renal it was 54.5%; in the assay with COLO 205 colon, -72.8% (active).

`CC1Cc2c(Cl)ncnc2N(C)c2ccc(Cl)cc21` (stereo not given): the growth in the assay on NCI-H23 lung is 13.5%; in the assay on NCI-H226 lung it was -5.56% (active); with NCI-H322M lung it was 36.8%; in the assay on HOP-62 NSCLC it was 13.6%; with NCI-H460 lung it was 19.2%; in the assay on HOP-92 NSCLC, 8.05% (active). For the same molecule, the growth is -68.3% (active) in the assay on NCI-H522 lung, 17.9% in the assay on A549/ATCC NSCLC, 8.16% (active) in the assay on 786-0 renal and -77.6% (active) with COLO 205 colon.

Regarding `CCOc1ccccc1/C=N\Nc1ccc(S(=O)(=O)c2ccc(N/N=C/c3ccccc3OCC)cc2)cc1`, the growth in the assay with NCI-H23 lung was 95.7%; in the assay on NCI-H226 lung, 79.5%; in the assay with NCI-H322M lung, 92.1%; in the assay on HOP-62 NSCLC it was 93%; with NCI-H460 lung it was 98.6%; in the assay on HOP-92 NSCLC, 88.9%. The growth was 95.2% in the assay with NCI-H522 lung, 96.7% with A549/ATCC NSCLC, 103% in the assay with 786-0 renal and 114% in the assay on COLO 205 colon.

For `CCn1cc(-c2cc(-c3ccc(Cl)cc3)nc(N)n2)c(-c2ccc(Br)cc2)n1`, the growth in the assay with NCI-H23 lung was 79.4%; with NCI-H226 lung, 86.1%; in the assay with NCI-H322M lung, 92.6%; in the assay on HOP-62 NSCLC, 74.7%; with NCI-H460 lung it was 95.4%; in the assay with HOP-92 NSCLC, 74.2%. Moreover, the growth was 48.7% with NCI-H522 lung, 64.7% in the assay on A549/ATCC NSCLC, 89.4% in the assay with 786-0 renal and 85.7% in the assay with COLO 205 colon.

As for `Cc1cccc(C[C@H](NC(=O)Nc2ccc(Cl)cc2F)C(=O)N[C@@H]2C(=O)N3C[C@H](OC(=O)CCN(C)C)C[C@H]3C(=O)N3CCCC[C@H]3C(=O)N[C@@H](C)C(=O)N3C[C@H](C)C[C@H]3C(=O)O[C@H]2C)c1`, the growth was 34.4% in the assay on NCI-H23 lung; 28% with NCI-H226 lung; 59.2% in the assay on NCI-H322M lung; 35% in the assay on HOP-62 NSCLC; 13.6% in the assay with NCI-H460 lung; 19.1% with HOP-92 NSCLC. Besides, the growth in the assay on NCI-H522 lung was 24.6%; in the assay on A549/ATCC NSCLC, 25.4%; with 786-0 renal, 22.5%; in the assay with COLO 205 colon it was 9.51% (active).

For `O=C(C[n+]1ccn(CC(OCc2ccc(Cl)cc2Cl)c2ccc(Cl)cc2Cl)c1)c1ccc(F)cc1` (stereo not given), the growth is -87.8% (active) in the assay on NCI-H23 lung; -76.4% (active) in the assay on NCI-H226 lung; -89.3% (active) with NCI-H322M lung; -91.3% (active) with HOP-62 NSCLC; -86.1% (active) in the assay on NCI-H460 lung; -87.5% (active) in the assay with HOP-92 NSCLC. The growth was -82.2% (active) in the assay with NCI-H522 lung, 29.9% with A549/ATCC NSCLC, -94.3% (active) with 786-0 renal and -84.8% (active) in the assay on COLO 205 colon.

For `CCc1ccc(NC(=O)N[C@@H](Cc2cc(F)cc(F)c2)C(=O)N[C@@H]2C(=O)N3C[C@H](O)C[C@H]3C(=O)N3CCOC[C@H]3C(=O)N[C@@H](C)C(=O)N3C[C@H](C)C[C@H]3C(=O)O[C@H]2C)cc1`, the growth in the assay with NCI-H23 lung was 34.5%; in the assay with NCI-H226 lung, 63.2%; with NCI-H322M lung it was 84.3%; in the assay on HOP-62 NSCLC, 72.9%; in the assay on NCI-H460 lung it was 46.5%; with HOP-92 NSCLC, 10.3%. The growth is 27% in the assay on NCI-H522 lung, 79.3% in the assay on A549/ATCC NSCLC, 89.1% with 786-0 renal and 11.1% in the assay on COLO 205 colon.

For the molecule `COc1ccc2nc3c(cc2c1)C(=O)CC(C(F)(F)F)C3` (stereo not given), the growth in the assay on NCI-H23 lung is 50.5%; in the assay on NCI-H226 lung it was 39.8%; in the assay with NCI-H322M lung it was 37.4%; with HOP-62 NSCLC, 47.7%; in the assay on NCI-H460 lung, 10.5%; in the assay on HOP-92 NSCLC, 66.2%. The growth is 31.1% in the assay with NCI-H522 lung, 39.3% with A549/ATCC NSCLC, 53.7% in the assay with 786-0 renal and 9.86% (active) in the assay on COLO 205 colon.

Take `Cc1ccc(N)c(O)c1`: the growth was 86.2% with NCI-H23 lung; 97.5% in the assay on NCI-H226 lung; 91% with NCI-H322M lung; 91.7% in the assay on HOP-62 NSCLC; 100% in the assay with NCI-H460 lung; 68.1% in the assay with HOP-92 NSCLC. The growth is 73.8% in the assay on NCI-H522 lung, 85.4% in the assay with A549/ATCC NSCLC, 90.8% with 786-0 renal and 132% in the assay on COLO 205 colon.
